Assay outcomes (PubChem BioAssay)
Pf apPOL inh – Pf-apPOL inhibitors, biochemical, fluorescence. Plasmodium falciparum apicoplast DNA polymerase (apPOL). Recombinant Pf-apPOL, molecular beacon fluorescence, 1.5 h. inhibition, % at 10 µM. 0.25% of 210,000 active. AID 1794808, 2022
mHTT-CaM PPI inh – mutant huntingtin-calmodulin interaction inhibitors – biochemical, AlphaScreen, primary screen. P42858. AlphaScreen His-mHTT/GST-CaM binding, luminescence. inhibition, % at 15 µM. 3.6% of 190,000 active;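 also: 0% = both proteins with DMSO and 100% = one protein alone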
Numbers without * were called inactive; i = inactive; . = not tested or not shown. Hits are enriched below; roughly 3.5% of the tested compounds scored in any of these assays. Rule as the data show it: active = inhibition above about 50%; inactive = the rest.

SMILES | Pf apPOL inh | mHTT-CaM PPI inh
O=C(CN1CCC(c2nnc(-c3ccco3)s2)CC1)c1ccc(Cl)cc1 | 4 | 72*
O=C(c1ccccc1)N1CCN(c2ccc([N+](=O)[O-])cc2Cl)CC1 | -1 | 4
Nc1cccc2c1NC(c1ccc(Cl)cc1)C1CCCC21 (stereo unspecified) | -4 | 90*
COc1ccc(CNC(=O)C2CC(=O)N(c3ccc4oc(C)nc4c3)C2)cc1 (stereo unspecified) | -3 | 2
OCCSc1nnc(COc2ccc(Br)cc2)n1-c1ccccc1 | -20 | 57*
CC(C)(C)c1csc(NC(=O)c2ccc(N3CCOCC3)c([N+](=O)[O-])c2)n1 | 2 | 55*
O=C(COc1ccc(Cl)cc1)Nc1nnc(Cc2cccs2)o1 | -64 | 78*
O=C(Nc1cccc(N=Cc2cc(Br)ccc2O)c1)c1ccco1 | -8 | 26
Cc1nc2ccccn2c1-c1csc(Nc2ccc(N)cc2)n1 | 1 | 63*
CSc1nnc2c(n1)OC(c1cccc(Br)c1)N(C(C)=O)c1ccccc1-2 (stereo unspecified) | -4 | 19
O=C(CCC1CCCCC1)NCC1CCS(=O)(=O)C1 (stereo unspecified) | 2 | -11
CC(CCc1ccc(O)cc1)NCCc1ccc(O)c(O)c1 (stereo unspecified) | -2 | .
Nc1ccc2nc(-c3ccc(Oc4ccc(-c5nc6ccc(N)cc6[nH]5)cc4)cc3)[nH]c2c1 | 0 | 65*
Cc1cccc(N2CCN(C(=O)c3ccc4c(c3)N(C)C(=O)C3CCCCN43)CC2)c1C (stereo unspecified) | 2 | 55*
O=C(Nc1ccc(F)cc1)Nc1ccccc1N1CCCCC1 | 1 | .
O=c1[nH]c2ccc(Br)cc2c(=O)n1C1CCCCC1 | -3 | 52*
CC(=O)Oc1ccc2c(c1)OC(=Cc1c(F)cccc1Cl)C2=O | -8 | 0
O=C(c1ccccn1)N1CCN(c2ncnc3c2CCC3)CC1 | -1 | 1
CCn1cc(C2=CCN(S(=O)(=O)c3ccc(F)c(C)c3)CC2)c2cccnc21 | -10 | 19
Cc1ccc2c(c1)-c1c(ssc1=Nc1cc(Cl)ccc1Cl)C(C)(C)N2 | . | 98*
O=C(Nc1nnc(-c2ccsc2)o1)c1ccccn1 | -181 | 100*
COc1cc(C=Nc2ccc(C)c(C)c2)ccc1O | 3 | 19
CCc1ccc(CNC(=O)C2CCN(c3cncnc3N3CCCC3)CC2)cc1 | 1 | 7
C=CCNC(=O)c1cc2n(n1)CCCC2 | -6 | -2
Cn1nc(CC(=O)Nc2ccccc2C(F)(F)F)c2ccccc2c1=O | 6 | 0
SMILES | Pf apPOL inh | mHTT-CaM PPI inh
NC(Cc1cccs1)=NOC(=O)c1ccccc1 | -1 | .
COc1ccc(S(=O)(=O)n2nnc3ccccc32)cc1 | -6 | -2
CCOc1c(Br)cc(C2Nc3ccc([N+](=O)[O-])cc3C3C=CCC32)cc1OC (stereo unspecified) | -5 | 58*
CC(=O)N1c2ccc(S(=O)(=O)NCCC(C)C)cc2CC1C (stereo unspecified) | -2 | -1
CCCN1c2ccccc2-c2c(ssc2=S)C1(C)C | . | 48
COc1cc(OC)c(C=Nc2ccc(O)cc2)cc1Br | 3 | 64*
Nc1c(Br)cc(O)c2c1C(=O)c1ccccc1C2=O | -6 | 83*
Cc1cc(=O)n(C(NC(=O)c2ccccc2)C(=O)c2ccccc2)cn1 (stereo unspecified) | -2 | -3
COc1ccc(OC(NC(=O)/C=C/c2ccccc2)C(Cl)(Cl)Cl)cc1 (stereo unspecified) | 1 | 51*
COc1cccc(-c2nnc(SCC(=O)NCC3CCCO3)n2-c2ccccc2)c1 (stereo unspecified) | 1 | -1
O=C(Nc1c2c(nn1-c1ccc(Cl)cc1)CSC2)C1CCCC1 | 3 | 2
COc1ccc(SCC(=O)Nc2nc(-c3cccc([N+](=O)[O-])c3)cs2)cc1 | -7 | -15
CC1(C)CC(=O)C2=C(C1)Nc1ccccc1N(C(=O)C(F)(F)F)C2c1cccnc1 (stereo unspecified) | 63* | 4
CC(=O)c1cc2c(cc1[N+](=O)[O-])OCCO2 | -9 | -5
O=C(NC1CCCCC1)C1CC(=O)N(CCc2c[nH]c3ccc(Cl)cc23)C1 (stereo unspecified) | 1 | 8
Cc1c(C(=O)O)c(-c2ccccc2)nn1-c1ccccc1 | -5 | 0
COc1ccc(-c2csc(Nc3cccc(C(=O)O)c3)n2)cc1 | 1 | 19
Cc1cccc(C2(c3cccc(C)c3)CC2C(=O)NCc2cccnc2)c1 (stereo unspecified) | -2 | 25
COc1ccc(-c2ccc3nc(C(=O)NC(C)C)cn3c2)cc1OC | 2 | 33
Cc1ccc(N2CCN(C(=O)c3cccc4[nH]cc(CN5CCCC5)c34)CC2)cc1 | -4 | 78*
Cc1ccc(NC(=O)Cc2nc(-c3ccccn3)n[nH]2)cc1C | -15 | 96*
Oc1ccccc1C=Nc1ccc(O)c(-c2nc3ccccc3s2)c1 | 1 | 32
Cn1c(=O)c(-c2nc3ccccc3c(=O)[nH]2)c(O)c2ccccc21 | -3 | 1
Clc1cc(Cl)cc(N/N=C/c2ccccn2)c1 | . | i
O=C(NC1CC1)c1nc(-c2ccc(N3CCCCCC3)cc2)no1 | 2 | -6
SMILES | Pf apPOL inh | mHTT-CaM PPI inh
CN(C(=O)c1ccc(Br)c(S(=O)(=O)N2CCCCC2)c1)c1ccccc1 | -28 | 3
Cn1nc(COCc2ccc(Cl)cc2)c2c1CCN(C(=O)Nc1ccccc1)C2 | -1 | 44
COc1ccccc1C1CC(c2ccc(Br)cc2)=NN1C(=O)c1cccnc1 (stereo unspecified) | -3 | 53*
CCOc1ccc(Nc2nc(-c3sc(C)nc3C)cs2)cc1 | -8 | 4
O=[N+]([O-])c1ccc(-c2nc(NCc3ccco3)c3ccccc3n2)cc1 | -3 | 16
O=C(CCCOc1ccc(Cl)cc1Cl)Nc1ccncc1 | 4 | 6
CC1=NN(C(=O)c2ccc(Br)o2)C(O)(C(F)(F)F)C1 (stereo unspecified) | -7 | 0
Oc1oc(-c2ccc(Cl)cc2)nc1C=Nc1ccc(Cl)cn1 | 62* | -1
N#CC(C(N)=O)=C1SC(Cc2cccc([N+](=O)[O-])c2)C(=O)N1c1ccccc1 (stereo unspecified) | -3 | 0
COCCNC(=O)C1CCN(c2cncnc2N2CCCCC2)CC1 | 0 | -7
O=C(c1ccncc1)N(c1ccc2oc3c(c2c1)CCCC3)S(=O)(=O)c1ccc(F)cc1 | 3 | 58*
Cc1nc(-c2ccccc2)nc2c1CCC(=O)N2CC1CC1 | 3 | -18
COC(=O)c1ccc(NC(=O)CSc2nnc(C)c3cnn(-c4ccccc4)c23)cc1 | -13 | 6
CC1(C)NC(=O)N(CC(O)CN(c2cccc([N+](=O)[O-])c2)S(=O)(=O)c2ccccc2)C1=O (stereo unspecified) | -6 | 0
Cn1c(SCC(=O)n2c3c(c4ccccc42)CCCC3)nnc1-c1ccc(N)cc1 | -3 | 16
Cc1nc2cc(NC(=O)Cc3csc(NC(=O)C4CCCC4)n3)ccc2s1 | -10 | -18
